In all, about 5,500 compounds went through this assay and about 2,000 (36%) were called active. Not shown: some 18% with an inconclusive outcome. Cut-off read from the data, not from the text of the source: active = normalized growth mostly below about 0.91 (no sharp cut-off); inconclusive = no clear call, values can overlap the other calls; inactive = mostly above about 0.92. The list shows a part of the results.
Assay: chemical genetic growth profiling, strain panel (AID 1159580);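 note: tested at 20 µM; growth read once vehicle control cultures reached saturation at 30 °C; 1 = growth at the plate median or of vehicle wells; lower values mean less growth of the strain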
Conditions: growth OD

Measured: normalized growth

O=C(O)c1cc2ccccc2c(Cc2c(O)c(C(=O)O)cc3ccccc23)c1O
active: S. cerevisiae deletion strains, locus YJR066W, strain TOR1, stronger effect = lower value 0.819 | S. cerevisiae deletion strains, locus YLR113W, strain HOG1, stronger effect = lower value 0.847 | S. cerevisiae deletion strains, locus YNL183C, strain NPR1, stronger effect = lower value 0.829
inactive: S. cerevisiae deletion strains, locus YJR043C, strain POL32, stronger effect = lower value 1.01 | S. cerevisiae deletion strains, locus YKL009W, strain mrt4, stronger effect = lower value 0.989 | S. cerevisiae deletion strains, locus YKL068W, stronger effect = lower value 1.01 | S. cerevisiae deletion strains, locus YKL085W, strain MDH1 (second series), stronger effect = lower value 1 | S. cerevisiae deletion strains, locus YKL085W, strain MDH1, stronger effect = lower value 1 | S. cerevisiae deletion strains, locus YKL160W, strain elf1, stronger effect = lower value 1 | S. cerevisiae deletion strains, locus YKR001C, strain vps1, stronger effect = lower value 0.966 | S. cerevisiae deletion strains, locus YKR026C, strain gcn3, stronger effect = lower value 0.998 | S. cerevisiae deletion strains, locus YKR091W, strain srl3, stronger effect = lower value 1 | S. cerevisiae deletion strains, locus YLL001W, strain dnm1, stronger effect = lower value 0.996 | S. cerevisiae deletion strains, locus YLL026W, stronger effect = lower value 1 | S. cerevisiae deletion strains, locus YLL041C, strain sdh2, stronger effect = lower value 0.992 | S. cerevisiae deletion strains, locus YLR027C, strain aat2, stronger effect = lower value 0.999 | S. cerevisiae deletion strains, locus YLR039C, strain RIC1, stronger effect = lower value 0.996 | S. cerevisiae deletion strains, locus YLR058C, strain SHM2, stronger effect = lower value 1 | S. cerevisiae deletion strains, locus YLR102C, strain apc9, stronger effect = lower value 0.994 | S. cerevisiae deletion strains, locus YLR221C, strain rsa3, stronger effect = lower value 0.99 | S. cerevisiae deletion strains, locus YLR258W, strain gsy2, stronger effect = lower value 0.996 | S. cerevisiae deletion strains, locus YLR262C, strain YPT6 (second series), stronger effect = lower value 1.01 | S. cerevisiae deletion strains, locus YLR262C, strain YPT6, stronger effect = lower value 1.07 | S. cerevisiae deletion strains, locus YLR268W, strain sec22, stronger effect = lower value 0.993 | S. cerevisiae deletion strains, locus YLR320W, strain mms22, stronger effect = lower value 0.991 | S. cerevisiae deletion strains, locus YLR330W, strain CHS5, stronger effect = lower value 0.996 | S. cerevisiae deletion strains, locus YLR342W, strain FKS1 (second series), stronger effect = lower value 0.972 | S. cerevisiae deletion strains, locus YLR342W, strain FKS1, stronger effect = lower value 0.998 | S. cerevisiae deletion strains, locus YLR357W, strain rsc2, stronger effect = lower value 0.99 | S. cerevisiae deletion strains, locus YLR370C, strain arc18, stronger effect = lower value 1.01 | S. cerevisiae deletion strains, locus YLR371W, strain rom2, stronger effect = lower value 0.966 | S. cerevisiae deletion strains, locus YLR384C, strain iki3, stronger effect = lower value 0.988 | S. cerevisiae deletion strains, locus YLR418C, strain cdc73, stronger effect = lower value 0.93 | S. cerevisiae deletion strains, locus YML016C, strain PPZ1, stronger effect = lower value 0.978 | S. cerevisiae deletion strains, locus YML032C, strain rad52, stronger effect = lower value 0.994 | S. cerevisiae deletion strains, locus YML120C, strain ndi1, stronger effect = lower value 1 | S. cerevisiae deletion strains, locus YML124C, strain tub3, stronger effect = lower value 0.994 | S. cerevisiae deletion strains, locus YMR058W, strain fet3, stronger effect = lower value 1 | S. cerevisiae deletion strains, locus YMR078C, strain ctf18, stronger effect = lower value 0.984 | S. cerevisiae deletion strains, locus YMR125W, strain sto1, stronger effect = lower value 1 | S. cerevisiae deletion strains, locus YMR129W, stronger effect = lower value 0.997 | S. cerevisiae deletion strains, locus YMR205C, strain PFK2, stronger effect = lower value 1.01 | S. cerevisiae deletion strains, locus YMR223W, strain ubp8, stronger effect = lower value 1 | S. cerevisiae deletion strains, locus YMR231W, strain pep5, stronger effect = lower value 1 | S. cerevisiae deletion strains, locus YMR263W, strain SAP30, stronger effect = lower value 0.999 | S. cerevisiae deletion strains, locus YMR307W, strain GAS1, stronger effect = lower value 1.1 | S. cerevisiae deletion strains, locus YNL067W, strain RPL9B, stronger effect = lower value 1.01 | S. cerevisiae deletion strains, locus YNL071W, strain lat1, stronger effect = lower value 0.987 | S. cerevisiae deletion strains, locus YNL209W, strain ssb2, stronger effect = lower value 1 | S. cerevisiae deletion strains, locus YNL233W, strain BNI4, stronger effect = lower value 1.01 | S. cerevisiae deletion strains, locus YNL248C, strain rpa49, stronger effect = lower value 0.984 | S. cerevisiae deletion strains, locus YNL250W, strain rad50, stronger effect = lower value 1.01 | S. cerevisiae deletion strains, locus YNL271C, strain bni1, stronger effect = lower value 1.01 | S. cerevisiae deletion strains, locus YNL298W, strain CLA4, stronger effect = lower value 0.983 | S. cerevisiae deletion strains, locus YNL307C, strain MCK1, stronger effect = lower value 0.996 | S. cerevisiae deletion strains, locus YNL322C, strain KRE1 (second series), stronger effect = lower value 1.02 | S. cerevisiae deletion strains, locus YNR049C, strain mso1, stronger effect = lower value 1 | S. cerevisiae deletion strains, locus YNR052C, strain pop2, stronger effect = lower value 0.981 | S. cerevisiae deletion strains, locus YOL012C, strain htz1 0.665 | S. cerevisiae deletion strains, locus YOL147C, strain pex11, stronger effect = lower value 1 | S. cerevisiae deletion strains, locus YOR001W, strain rrp6, stronger effect = lower value 1.01 | S. cerevisiae deletion strains, locus YOR061W, strain CKA2, stronger effect = lower value 0.984 | S. cerevisiae deletion strains, locus YOR069W, strain VPS5, stronger effect = lower value 0.999 | S. cerevisiae deletion strains, locus YOR070C, strain gyp1, stronger effect = lower value 1 | S. cerevisiae deletion strains, locus YOR080W, strain dia2, stronger effect = lower value 1 | S. cerevisiae deletion strains, locus YOR083W, strain WHI5, stronger effect = lower value 1 | S. cerevisiae deletion strains, locus YOR106W, strain vam3, stronger effect = lower value 0.976 | S. cerevisiae deletion strains, locus YOR136W, strain idh2, stronger effect = lower value 1 | S. cerevisiae deletion strains, locus YOR144C, strain elg1, stronger effect = lower value 0.99 | S. cerevisiae deletion strains, locus YOR184W, strain ser1, stronger effect = lower value 0.989 | S. cerevisiae deletion strains, locus YOR231W, strain MKK1, stronger effect = lower value 0.875 | S. cerevisiae deletion strains, locus YOR265W, strain rbl2, stronger effect = lower value 0.991 | S. cerevisiae deletion strains, locus YOR270C, strain vph1, stronger effect = lower value 0.974 | S. cerevisiae deletion strains, locus YOR290C, strain snf2, stronger effect = lower value 0.989 | S. cerevisiae deletion strains, locus YOR316C, strain cot1, stronger effect = lower value 0.997 | S. cerevisiae deletion strains, locus YPL051W, strain arl3, stronger effect = lower value 1.01 | S. cerevisiae deletion strains, locus YPL055C, strain LGE1, stronger effect = lower value 1 | S. cerevisiae deletion strains, locus YPL078C, strain atp4, stronger effect = lower value 1 | S. cerevisiae deletion strains, locus YPL106C, strain sse1, stronger effect = lower value 0.964 | S. cerevisiae deletion strains, locus YPL240C, strain hsp82, stronger effect = lower value 0.976 | S. cerevisiae deletion strains, locus YPL256C, strain CLN2, stronger effect = lower value 0.905 | S. cerevisiae deletion strains, locus YPR119W, strain clb2, stronger effect = lower value 0.988 | S. cerevisiae deletion strains, locus YPR141C, strain kar3, stronger effect = lower value 1.02 | S. cerevisiae deletion strains, locus YPR163C, strain tif3, stronger effect = lower value 0.995 | S. cerevisiae deletion strains, locus YPR167C, strain met16, stronger effect = lower value 0.991 | S. cerevisiae deletion strains, strain wtn01, stronger effect = lower value 0.985 | S. cerevisiae strains, strain wild type, stronger effect = lower value 1

From PubChem BioAssay AID1159580 (chemical genetic matrix, 2015)
